# Measured values: PubChem BioAssay (EPA / NIEHS)
# Results filed as inconclusive are left out. Active and inactive are the calls of the source. Rule for the calls: active = hit-call score of the fitted dose curve at least 0.9, where 1 is the maximum; inconclusive = response in the unintended direction; inactive = score below 0.9.
# Experiments:
# [1] = LTEA_HepaRG_LDH_cytotoxicity: Cytotoxicity Assessment in the Life Technologies and Expression Analysis (LTEA) Assay (AID 2283563);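 for AC50: LDH activity released into spent culture medium as a marker of cell death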
# Procedure, shortened: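 Differentiated HepaRG cells in serum-free induction medium, exposed 48 h in duplicate to 8 half-log concentrations up to 100 uM in 0.5% DMSO. Cytotoxicity from LDH measured in spent medium, fit relative to DMSO.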
# [2] = target: Cellular tumor antigen p53 (Homo sapiens) (UniProt P04637); test: TOX21_p53_BLA_p2_ratio: Tox21 HCT-116 p53 Agonism Beta-lactamase Assay, Ratio, Phase 2 (AID 2283592)
# Cellular tumor antigen p53 (Homo sapiens), sequence (P04637 whole entry, looked up): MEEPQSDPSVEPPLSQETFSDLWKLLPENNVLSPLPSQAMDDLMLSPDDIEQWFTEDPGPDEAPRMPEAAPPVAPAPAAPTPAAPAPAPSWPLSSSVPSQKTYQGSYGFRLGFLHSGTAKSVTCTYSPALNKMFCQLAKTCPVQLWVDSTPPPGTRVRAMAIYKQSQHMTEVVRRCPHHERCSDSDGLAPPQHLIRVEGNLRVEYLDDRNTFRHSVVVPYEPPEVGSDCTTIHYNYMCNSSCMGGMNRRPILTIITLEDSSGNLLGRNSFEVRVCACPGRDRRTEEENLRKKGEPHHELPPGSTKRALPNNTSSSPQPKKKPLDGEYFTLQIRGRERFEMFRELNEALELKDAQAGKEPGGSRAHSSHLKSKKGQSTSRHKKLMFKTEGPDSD
# Procedure, shortened: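 HCT-116 cells with p53-responsive beta-lactamase reporter, 4000 cells/well, preincubated 5 h, then compound in DMSO (217-fold dilution) for 16 h at 37C. CCF4-AM substrate 2 h at room temperature; 460/530 nm emission ratio fitted upward versus DMSO.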
# [3] = TOX21_p53_BLA_p3_viability: Viability Assessment in the Tox21 HCT-116 p53 Agonism Beta-lactamase Assay, Phase 3 (AID 2283593);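 note: cells exposed to compound for 16 h before reading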
# Procedure, shortened: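 HCT116 cells, 4000/well, dosed 5 h after plating by pin transfer (217-fold dilution from DMSO stock) and incubated 16 h at 37C, 5% CO2. Viability read as ATP luminescence with CellTiter-Glo after 30 min at room temperature.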
# [4] = target: Cellular tumor antigen p53 (Homo sapiens) (UniProt P04637); test: TOX21_p53_BLA_p3_ratio: Tox21 HCT-116 p53 Agonism Beta-lactamase Assay, Ratio, Phase 3 (AID 2283596)
# Procedure, shortened: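 HCT116 p53-bla cells (4000/well) given compound in DMSO (217-fold dilution) after 5 h, incubated 16 h at 37C. CCF4-AM substrate 2 h at room temperature; 460/530 nm emission ratio, gain fitted against DMSO.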
# [5] = TOX21_p53_BLA_p4_viability: Viability Assessment in the Tox21 HCT-116 p53 Agonism Beta-lactamase Assay, Phase 4 (AID 2283597);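 note: hits lower the luminescence signal meaning cytotoxicity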
# Procedure, shortened: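 HCT-116 p53-bla cells, 4000/well, dosed after 5 h attachment and incubated 16 h at 37 °C, 5% CO2. Viability from CellTiter-Glo ATP luminescence after 30 min at room temperature, taken after the beta-lactamase read; loss of signal indicates cytotoxicity.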
# [6] = target: Cellular tumor antigen p53 (Homo sapiens) (UniProt P04637); test: TOX21_p53_BLA_p5_ratio: Tox21 HCT-116 p53 Agonism Beta-lactamase Assay, Ratio, Phase 5 (AID 2283599)
# Procedure, shortened: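 HCT-116 p53-bla cells (4000/well) plated 5 h, dosed with compound (217-fold DMSO dilution) for 16 h at 37 C; CCF4-AM substrate 2 h at room temperature. Activity is the 460/530 nm emission ratio (405 nm excitation), fitted in gain-of-signal direction versus DMSO.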
# [7] = TOX21_p53_BLA_p5_viability: Viability Assessment in the Tox21 HCT-116 p53 Agonism Beta-lactamase Assay, Phase 5 (AID 2283600)
# Procedure, shortened: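 HCT-116 p53 beta-lactamase reporter cells, 4000/well, were exposed to compound (pin transfer, 217-fold dilution) for 16 hours at 37C. Cellular ATP was read by CellTiter-Glo luminescence after 30 min at room temperature.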
# [8] = target: Cellular tumor antigen p53 (Homo sapiens) (UniProt P04637); test: TOX21_p53_BLA_p4_ratio: Tox21 HCT-116 p53 Agonism Beta-lactamase Assay, Ratio, Phase 4 (AID 2283601)
# Procedure, shortened: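 HCT-116 p53 beta-lactamase reporter cells (4000/well) preincubated 5 h, then compound (217-fold dilution of DMSO stock) for 16 h at 37C. CCF4-AM substrate added 2 h at room temperature; 460/530 nm emission ratio fitted upward versus DMSO.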
# [9] = Tanguay_ZF_120hpf_MORT_legacy: (Legacy) Oregon State University Tanguay Lab 120 Hour Post-fertilization zebrafish Assay for Mortality (AID 2283633)
# Procedure, shortened: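 Dechorionated Tropical 5D wild-type zebrafish embryos, one per well from 6 hpf, static exposure in 0.64% DMSO at 28C until 120 hpf. Mortality scored as binary by brightfield microscopy at 24 and 120 hpf.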
# [10] = Tanguay_ZF_120hpf_YSE_legacy: (Legacy) Oregon State University Tanguay Lab 120 Hour Post-fertilization zebrafish Assay for Yolk Sac Edema (AID 2283634)
# Procedure, shortened: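 Dechorionated Tropical 5D wild-type zebrafish embryos were exposed statically, one per well, from 6 to 120 hpf at 28C in 0.64% DMSO. Yolk sac edema was scored present/absent by brightfield at 120 hpf, and dead embryos were excluded.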
# [11] = Tanguay_ZF_120hpf_AXIS_legacy: (Legacy) Oregon State University Tanguay Lab 120 Hour Post-fertilization zebrafish Assay for Body Axis Malformation (AID 2283635)
# Procedure, shortened: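 Dechorionated wild-type Tropical 5D zebrafish embryos, one per well, statically exposed from 6 hpf to 120 hpf at 28C in 0.64% DMSO final. Body axis malformation scored present/absent by brightfield microscopy at 120 hpf; dead embryos excluded.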
# [12] = Tanguay_ZF_120hpf_EYE_legacy: (Legacy) Oregon State University Tanguay Lab 120 Hour Post-fertilization zebrafish Assay for Eye Malformation (AID 2283636);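 note: binary presence or absence of eye malformation scored by brightfield in 120 hpf larvae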
# Procedure, shortened: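 Dechorionated Tropical 5D zebrafish embryos, one per well from 6 hpf, static exposure to 120 hpf at 28C, 0.64% DMSO. Eye malformation scored present/absent by brightfield; dead embryos not scored.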
# [13] = Tanguay_ZF_120hpf_SNOU_legacy: (Legacy) Oregon State University Tanguay Lab 120 Hour Post-fertilization zebrafish Assay for Snout Malformation (AID 2283637)
# Procedure, shortened: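 Dechorionated tropical 5D wild-type zebrafish embryos exposed statically from 6 to 120 hpf at 28C, one per well, in 0.64% DMSO. Snout malformation scored as present/absent by brightfield at 120 hpf; dead embryos not scored.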
# [14] = Tanguay_ZF_120hpf_JAW_legacy: (Legacy) Oregon State University Tanguay Lab 120 Hour Post-fertilization zebrafish Assay for Jaw Malformation (AID 2283638)
# Procedure, shortened: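 Dechorionated Tropical 5D wild-type zebrafish embryos, one per well, exposed statically from 6 hpf to 120 hpf at 28C in 0.64% DMSO. Jaw malformation was scored by brightfield microscopy as present or absent. It was not scored in dead embryos.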
# [15] = Tanguay_ZF_120hpf_OTIC_legacy: (Legacy) Oregon State University Tanguay Lab 120 Hour Post-fertilization zebrafish Assay for Otic Vesicle Malformation (AID 2283639)
# Procedure, shortened: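 Otic vesicle malformation is read as a yes/no morphology call at 120 hpf. Exposure is static at 28C with 0.64% (vol/vol) DMSO; embryos that die are excluded from non-mortality endpoints.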
# [16] = Tanguay_ZF_120hpf_BRAI_legacy: (Legacy) Oregon State University Tanguay Lab 120 Hour Post-fertilization zebrafish Assay for Brain Malformation (AID 2283641)
# Procedure, shortened: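 Tropical 5D wild-type zebrafish embryos exposed statically until 120 hpf at 28C, 0.64% DMSO final, sealed and dark. Brain malformation scored present/absent by brightfield at 120 hpf; dead embryos excluded. Trimethyltin chloride 5uM positive control.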
# [17] = Tanguay_ZF_120hpf_SOMI_legacy: (Legacy) Oregon State University Tanguay Lab 120 Hour Post-fertilization zebrafish Assay for Somite Malformation (AID 2283647)
# Procedure, shortened: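 Dechorionated Tropical 5D wild-type zebrafish embryos, one per well from 6 hpf, statically exposed at 28C to 120 hpf in 0.64% DMSO; somite malformation scored present/absent by brightfield; trimethyltin 5 uM positive control; dead embryos not scored.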
# [18] = TOX21_p53_BLA_p2_viability: Viability Assessment in the Tox21 HCT-116 p53 Agonism Beta-lactamase Assay, Phase 2 (AID 2283591);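 note: compound exposure lasted 16 h at 37 °C; actives lower the ATP signal meaning cytotoxicity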
# Procedure, shortened: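 HCT116 p53-bla cells, 4000/well, dosed after 5 h plating (217-fold dilution of DMSO stocks) and incubated 16 h at 37C. Viability taken as cellular ATP by CellTiter-Glo luminescence after 30 min RT; signal loss marks cytotoxicity.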
# [19] = Tanguay_ZF_120hpf_PE_legacy: (Legacy) Oregon State University Tanguay Lab 120 Hour Post-fertilization zebrafish Assay for Pericardial Edema (AID 2283640)
# Procedure, shortened: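 Tropical 5D wild-type zebrafish embryos were statically exposed until 120 hpf at 28C, with 0.64% DMSO final. Pericardial edema was scored by brightfield as present or absent; endpoints were not scored in dead embryos.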
smiles,measurement,setting,value
CC(O)CC(C)(C)O (stereo unspecified),outcome,[1],inactive
same,outcome,[2],inactive
same,outcome,[3],inactive
same,outcome,[4],inactive
same,outcome,[5],inactive
same,outcome,[6],inactive
same,outcome,[7],inactive
same,outcome,[8],inactive
same,outcome,[9],inactive
same,outcome,[10],inactive
same,outcome,[11],inactive
same,outcome,[12],inactive
same,outcome,[13],inactive
same,outcome,[14],inactive
same,outcome,[15],inactive
same,outcome,[16],inactive
same,outcome,[17],inactive
Cc1ccc2oc(CN(Cc3ccccc3)C(=O)Nc3c(F)cc(F)cc3F)c(-c3ccc(Cl)cc3)c2c1,outcome,[1],inactive
same,outcome,[18],inactive
same,outcome,[2],inactive
same,outcome,[3],inactive
same,outcome,[4],inactive
same,outcome,[5],inactive
same,outcome,[8],inactive
same,outcome,[9],inactive
same,outcome,[10],inactive
same,outcome,[11],inactive
same,outcome,[12],inactive
same,outcome,[13],inactive
same,outcome,[14],inactive
same,outcome,[15],inactive
same,outcome,[16],inactive
same,outcome,[17],inactive
CCCCCCCCCCCCO,outcome,[1],inactive
same,outcome,[18],inactive
same,outcome,[2],inactive
same,outcome,[3],inactive
same,outcome,[4],inactive
same,outcome,[8],inactive
same,outcome,[9],inactive
same,outcome,[10],inactive
same,outcome,[11],inactive
same,outcome,[12],inactive
same,outcome,[13],inactive
same,outcome,[14],inactive
same,outcome,[15],inactive
same,outcome,[17],inactive
CN1C(=O)CC[C@H]1c1cccnc1,outcome,[1],inactive
same,outcome,[18],inactive
same,outcome,[2],inactive
same,outcome,[3],inactive
same,outcome,[4],inactive
same,outcome,[7],inactive
same,outcome,[8],inactive
same,outcome,[9],inactive
same,outcome,[10],inactive
same,outcome,[11],inactive
same,outcome,[12],inactive
same,outcome,[13],inactive
same,outcome,[14],inactive
same,outcome,[16],inactive
same,outcome,[17],inactive
O=C(O)c1ccccc1-n1cc(C(=O)O)c(=O)c2cc(Nc3c(F)cc(F)cc3Cl)c(Cl)cc21,outcome,[1],inactive
same,outcome,[2],inactive
same,outcome,[8],inactive
same,outcome,[9],inactive
same,outcome,[10],inactive
same,outcome,[12],inactive
same,outcome,[13],inactive
same,outcome,[14],inactive
same,outcome,[15],inactive
same,outcome,[17],inactive
CCCCCCCCCCCO,outcome,[1],inactive
same,outcome,[18],inactive
same,outcome,[2],inactive
same,outcome,[3],inactive
same,outcome,[4],inactive
same,outcome,[5],inactive
same,outcome,[9],inactive
same,outcome,[10],inactive
same,outcome,[11],inactive
same,outcome,[12],inactive
same,outcome,[13],inactive
same,outcome,[14],inactive
same,outcome,[15],inactive
same,outcome,[19],inactive
same,outcome,[16],inactive
Cc1cc(F)ccc1-c1cc(N2CC[C@@H](O)[C@H]2CO)ncc1N(C)C(=O)C(C)(C)c1cc(C(F)(F)F)cc(C(F)(F)F)c1,AC50,[1],30.9 µM (active)
same,AC50,[18],11 µM (active)
same,AC50,[2],21.8 µM (active)
same,AC50,[3],30.7 µM (active)
same,AC50,[4],45.3 µM (active)
same,AC50,[5],27.3 µM (active)
same,AC50,[8],26.4 µM (active)
same,outcome,[9],inactive
same,outcome,[10],inactive
same,outcome,[11],inactive
same,outcome,[12],inactive
same,outcome,[14],inactive
same,outcome,[15],inactive
same,outcome,[17],inactive
